Counter-ions that a name gives are not always drawn.

What all share (conditions): treatment time: 24 h
Experiment [1] relates to A549-ACTB-RAB5A. Put plainly: lowest phenotypically active concentration; higher = less potent. The procedure, abridged:
(§1)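 The reporter lines, fifteen in total and built by gene editing in A549, HepG2 and WPMY1 cells, used BFP for segmentation alongside GFP and RFP/FusionRed markers. Each was treated at 0.3, 1, 3 or 9 µM for 24 h in four wells and then imaged live, with live-cell features normalised to solvent control wells. Deviation meant ≥3 of 4 wells beyond the 95th percentile of control Euclidean distances; reproducibility meant a median replicate Pearson correlation above the 95th percentile of non-replicates. Only conditions meeting both were scored as phenotypically active.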

Experiment [2] concerns A549-GM130-SQSTM1. Described as above. The procedure, abridged:
as §1

In experiment [3] the test system is A549-TUBA1B-RELA. The description is as above. Put shortly:
as §1

The subject of experiment [4] is HepG2-ACTB-RAB5A. The description is as above. The procedure, abridged:
as §1

The subject of experiment [5] is WPMY1-GM130-SQSTM1. The description is as above. The procedure, abridged:
as §1

In experiment [6] the test system is A549-ACTB-RAB5A. Description: phenotypically active (imaging signature differs from DMSO and reproducible) at any of 0.3-9 uM (binary (1 = active, 0 = inactive)); higher = active. The procedure, abridged: as §1
Another experiment relates to A549-CANX-COX4. The description is as above. The procedure, abridged:
as §1

Experiment [7] relates to A549-GM130-SQSTM1. Described as above. Put shortly: as §1
Another experiment concerns A549-TP53BP1-CLTA. Described as above. Put shortly:
as §1

For experiment [8], the system named is A549-TUBA1B-RELA. The experiment is described as above. The procedure, abridged: as §1
Experiment [9] has as its system HepG2-ACTB-RAB5A. The description is as above. Put shortly:
as §1

A further experiment deals with HepG2-CANX-COX4. Described as above. Put shortly: as §1
A further experiment deals with HepG2-GM130-SQSTM1. Described as above. The procedure, abridged:
as §1

The test system of the next experiment is HepG2-TP53BP1-CLTA. The description is as above. Put shortly: as §1
The next experiment relates to HepG2-TUBA1B-RELA. The experiment is described as above. The procedure, abridged:
as §1

The next experiment concerns WPMY1-ACTB-RAB5A. The experiment is described as above. Put shortly:
as §1

In a further experiment the test system is WPMY1-CANX-COX4. The description is as above. Put shortly: as §1
Experiment [10] has as its system WPMY1-GM130-SQSTM1. Described as above. Put shortly:
as §1

The next experiment has as its system WPMY1-TP53BP1-CLTA. Described as above. Put shortly: as §1
The subject of another experiment is WPMY1-TUBA1B-RELA. Described as above. The procedure, abridged:
as §1

In the case of `CC(C)(C)c1cc(C(=O)/C=C/c2ccc(C(=O)O)cc2)cc(C(C)(C)C)c1`, the “lowest phenotypically active concentration” value was not above 0.3 µM in the experiment with A549-ACTB-RAB5A [1]; 1 µM with A549-GM130-SQSTM1 [2]; 1 µM in the experiment with A549-TUBA1B-RELA [3]; not above 0.3 µM with HepG2-ACTB-RAB5A [4]; not above 0.3 µM with WPMY1-GM130-SQSTM1 [5]. The phenotypically active in the experiment with A549-ACTB-RAB5A [6] is 1 (active); with A549-CANX-COX4, 1 (active); with A549-GM130-SQSTM1 [7], 1 (active); with A549-TP53BP1-CLTA, 0 (inactive); in the experiment with A549-TUBA1B-RELA [8], 1 (active); in the experiment with HepG2-ACTB-RAB5A [9] it was 1 (active). The phenotypically active with HepG2-CANX-COX4 was 1 (active); in the experiment on HepG2-GM130-SQSTM1, 1 (active); with HepG2-TP53BP1-CLTA, 1 (active); with HepG2-TUBA1B-RELA, 0 (inactive); with WPMY1-ACTB-RAB5A, 1 (active); with WPMY1-CANX-COX4, 1 (active). For the same molecule, the phenotypically active with WPMY1-GM130-SQSTM1 [10], in the experiment on WPMY1-TP53BP1-CLTA and in the experiment on WPMY1-TUBA1B-RELA was 1 (active) throughout.
On to `CCc1cncnc1N1CCN(Cc2nc3cc(C(F)(F)F)ccc3[nH]2)CC1`, for which the results for the “lowest phenotypically active concentration” value in the experiment with A549-ACTB-RAB5A [1], in the experiment with A549-GM130-SQSTM1 [2] and in the experiment with HepG2-ACTB-RAB5A [4] were 3 µM, 9 µM and 9 µM, respectively. Besides, the phenotypically active in the experiment on A549-ACTB-RAB5A [6] is 1 (active); with A549-CANX-COX4, 1 (active); with A549-GM130-SQSTM1 [7], 1 (active); in the experiment with A549-TP53BP1-CLTA, 0 (inactive); in the experiment on A549-TUBA1B-RELA [8], 0 (inactive); in the experiment with HepG2-ACTB-RAB5A [9], 1 (active). Further, the phenotypically active was 1 (active) with HepG2-CANX-COX4; 1 (active) in the experiment on HepG2-GM130-SQSTM1; 1 (active) with HepG2-TP53BP1-CLTA; 1 (active) with HepG2-TUBA1B-RELA; 0 (inactive) in the experiment with WPMY1-ACTB-RAB5A; 0 (inactive) in the experiment on WPMY1-CANX-COX4. The results for the phenotypically active with WPMY1-GM130-SQSTM1 [10], in the experiment with WPMY1-TP53BP1-CLTA and in the experiment with WPMY1-TUBA1B-RELA were 0 (inactive), 0 (inactive) and 1 (active), respectively.
`CCn1c(=O)n([C@H]2CCCN(c3nccc(-c4cc5ccccc5o4)n3)C2)c2ccccc21`: the “lowest phenotypically active concentration” value with A549-ACTB-RAB5A [1] worked out at 3 µM; in the experiment on A549-GM130-SQSTM1 [2], 3 µM; in the experiment on A549-TUBA1B-RELA [3], 9 µM. The phenotypically active was 1 (active) in the experiment with A549-ACTB-RAB5A [6]; 1 (active) in the experiment with A549-CANX-COX4; 1 (active) in the experiment on A549-GM130-SQSTM1 [7]; 1 (active) in the experiment with A549-TP53BP1-CLTA; 1 (active) in the experiment with A549-TUBA1B-RELA [8]; 0 (inactive) in the experiment on HepG2-ACTB-RAB5A [9]. Moreover, the phenotypically active in the experiment on HepG2-CANX-COX4 is 0 (inactive); in the experiment with HepG2-GM130-SQSTM1, 0 (inactive); with HepG2-TP53BP1-CLTA it was 0 (inactive); in the experiment with HepG2-TUBA1B-RELA, 0 (inactive); in the experiment with WPMY1-ACTB-RAB5A it was 0 (inactive); with WPMY1-CANX-COX4, 1 (active). In addition, the phenotypically active with WPMY1-GM130-SQSTM1 [10], in the experiment on WPMY1-TP53BP1-CLTA and in the experiment with WPMY1-TUBA1B-RELA was 0 (inactive) in each case.
Take `CCCCOc1c(C(=O)c2c(F)cc(C)cc2F)cnc2[nH]ncc12`: the “lowest phenotypically active concentration” value with A549-ACTB-RAB5A [1] was not above 0.3 µM; in the experiment on A549-GM130-SQSTM1 [2], 1 µM; in the experiment on A549-TUBA1B-RELA [3], not above 0.3 µM; in the experiment on HepG2-ACTB-RAB5A [4] it was 3 µM. The phenotypically active was 1 (active) in the experiment with A549-ACTB-RAB5A [6]; 1 (active) with A549-CANX-COX4; 1 (active) with A549-GM130-SQSTM1 [7]; 0 (inactive) in the experiment with A549-TP53BP1-CLTA; 1 (active) with A549-TUBA1B-RELA [8]; 1 (active) in the experiment with HepG2-ACTB-RAB5A [9]. In addition, the phenotypically active was 0 (inactive) in the experiment on HepG2-CANX-COX4; 1 (active) in the experiment with HepG2-GM130-SQSTM1; 1 (active) in the experiment with HepG2-TP53BP1-CLTA; 1 (active) in the experiment with HepG2-TUBA1B-RELA; 1 (active) in the experiment with WPMY1-ACTB-RAB5A; 1 (active) in the experiment on WPMY1-CANX-COX4. For the same molecule, the phenotypically active in the experiment on WPMY1-GM130-SQSTM1 [10] was 0 (inactive); in the experiment on WPMY1-TP53BP1-CLTA, 0 (inactive); in the experiment on WPMY1-TUBA1B-RELA, 1 (active).
On to `COc1c(Cl)cc2c([nH]c3cnccc32)c1NC(=O)c1cccnc1C` [ML 120B dihydrochloride], for which the “lowest phenotypically active concentration” value stood at 9 µM in the experiment on A549-ACTB-RAB5A [1], 3 µM in the experiment on A549-GM130-SQSTM1 [2], 9 µM with A549-TUBA1B-RELA [3] and 9 µM in the experiment on HepG2-ACTB-RAB5A [4]. Besides, the phenotypically active in the experiment on A549-ACTB-RAB5A [6] was 1 (active); in the experiment on A549-CANX-COX4, 1 (active); in the experiment with A549-GM130-SQSTM1 [7], 1 (active); in the experiment with A549-TP53BP1-CLTA it was 0 (inactive); with A549-TUBA1B-RELA [8] it was 1 (active); in the experiment on HepG2-ACTB-RAB5A [9] it was 1 (active). Moreover, the phenotypically active in the experiment on HepG2-CANX-COX4 was 1 (active); with HepG2-GM130-SQSTM1, 0 (inactive); with HepG2-TP53BP1-CLTA, 1 (active); in the experiment with HepG2-TUBA1B-RELA it was 0 (inactive); with WPMY1-ACTB-RAB5A it was 0 (inactive); in the experiment with WPMY1-CANX-COX4, 0 (inactive). Also, the phenotypically active in the experiment with WPMY1-GM130-SQSTM1 [10], in the experiment on WPMY1-TP53BP1-CLTA and with WPMY1-TUBA1B-RELA was 0 (inactive) each time.
In the case of `OCc1cc(C(O)CNCCCCCCOCCCCc2ccccc2)ccc1O` (centres undefined) [salmeterol], the “lowest phenotypically active concentration” value with A549-ACTB-RAB5A [1] amounted to 9 µM; with A549-GM130-SQSTM1 [2], 9 µM; in the experiment with A549-TUBA1B-RELA [3], 9 µM; in the experiment with HepG2-ACTB-RAB5A [4], 9 µM; with WPMY1-GM130-SQSTM1 [5], 1 µM. Further, the phenotypically active in the experiment with A549-ACTB-RAB5A [6] was 1 (active); with A549-CANX-COX4, 1 (active); with A549-GM130-SQSTM1 [7], 1 (active); with A549-TP53BP1-CLTA, 0 (inactive); in the experiment on A549-TUBA1B-RELA [8], 1 (active); in the experiment on HepG2-ACTB-RAB5A [9] it was 1 (active). Also, the phenotypically active is 0 (inactive) in the experiment on HepG2-CANX-COX4; 1 (active) in the experiment with HepG2-GM130-SQSTM1; 1 (active) in the experiment on HepG2-TP53BP1-CLTA; 1 (active) in the experiment with HepG2-TUBA1B-RELA; 1 (active) with WPMY1-ACTB-RAB5A; 1 (active) in the experiment on WPMY1-CANX-COX4. Moreover, the phenotypically active in the experiment on WPMY1-GM130-SQSTM1 [10], in the experiment with WPMY1-TP53BP1-CLTA and with WPMY1-TUBA1B-RELA was 1 (active) in each case.

The values above are taken from the supplement of paper PMC7411054.
